The term residual activity denotes the signal under treatment as a percentage of the control signal.

For one compound, residual activity results are on record in ChEMBL document CHEMBL2218924, “A broad activity screen in support of a chemogenomic map for kinase signalling research and drug discovery” (Biochem J, 2013).

Test [1] addresses T1, Ephrin type-A receptor 3 (Homo sapiens) (UniProt P29320).
T1 sequence (whole entry): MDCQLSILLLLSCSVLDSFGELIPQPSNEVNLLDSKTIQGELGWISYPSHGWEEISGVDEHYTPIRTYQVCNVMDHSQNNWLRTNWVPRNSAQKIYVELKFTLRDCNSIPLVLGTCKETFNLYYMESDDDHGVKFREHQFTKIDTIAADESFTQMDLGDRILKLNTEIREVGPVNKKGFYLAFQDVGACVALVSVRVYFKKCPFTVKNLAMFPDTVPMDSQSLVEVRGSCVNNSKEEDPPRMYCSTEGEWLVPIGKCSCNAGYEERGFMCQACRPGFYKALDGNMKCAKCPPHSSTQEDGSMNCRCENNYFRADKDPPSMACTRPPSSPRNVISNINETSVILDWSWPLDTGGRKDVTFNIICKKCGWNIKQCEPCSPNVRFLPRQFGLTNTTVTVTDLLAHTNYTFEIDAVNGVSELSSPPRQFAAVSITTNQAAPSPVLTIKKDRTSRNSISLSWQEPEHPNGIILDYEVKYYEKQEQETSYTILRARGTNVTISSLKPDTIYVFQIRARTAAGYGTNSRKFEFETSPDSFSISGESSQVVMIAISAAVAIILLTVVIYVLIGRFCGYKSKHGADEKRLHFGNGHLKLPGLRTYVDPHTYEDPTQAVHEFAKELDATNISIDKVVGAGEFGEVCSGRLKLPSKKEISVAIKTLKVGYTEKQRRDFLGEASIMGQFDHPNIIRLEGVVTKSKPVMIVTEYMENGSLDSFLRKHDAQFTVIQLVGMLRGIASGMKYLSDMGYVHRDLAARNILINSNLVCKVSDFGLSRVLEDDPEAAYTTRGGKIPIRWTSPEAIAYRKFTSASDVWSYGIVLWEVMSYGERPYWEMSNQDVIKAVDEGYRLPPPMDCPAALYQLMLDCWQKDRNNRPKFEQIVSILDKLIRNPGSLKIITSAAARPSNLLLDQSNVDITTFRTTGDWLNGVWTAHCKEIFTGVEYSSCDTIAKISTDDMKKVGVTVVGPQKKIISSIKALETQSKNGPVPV
Particulars: at 10 µM.

In test [2] the target is Ephrin type-A receptor 4 (Homo sapiens) (UniProt P54764). Particulars: at 10 µM.
The target of test [3] is Ephrin type-A receptor 5 (Homo sapiens) (UniProt P54756). Particulars: at 1 µM.
Sequence of Ephrin type-A receptor 5 (Homo sapiens) (P54756 whole entry): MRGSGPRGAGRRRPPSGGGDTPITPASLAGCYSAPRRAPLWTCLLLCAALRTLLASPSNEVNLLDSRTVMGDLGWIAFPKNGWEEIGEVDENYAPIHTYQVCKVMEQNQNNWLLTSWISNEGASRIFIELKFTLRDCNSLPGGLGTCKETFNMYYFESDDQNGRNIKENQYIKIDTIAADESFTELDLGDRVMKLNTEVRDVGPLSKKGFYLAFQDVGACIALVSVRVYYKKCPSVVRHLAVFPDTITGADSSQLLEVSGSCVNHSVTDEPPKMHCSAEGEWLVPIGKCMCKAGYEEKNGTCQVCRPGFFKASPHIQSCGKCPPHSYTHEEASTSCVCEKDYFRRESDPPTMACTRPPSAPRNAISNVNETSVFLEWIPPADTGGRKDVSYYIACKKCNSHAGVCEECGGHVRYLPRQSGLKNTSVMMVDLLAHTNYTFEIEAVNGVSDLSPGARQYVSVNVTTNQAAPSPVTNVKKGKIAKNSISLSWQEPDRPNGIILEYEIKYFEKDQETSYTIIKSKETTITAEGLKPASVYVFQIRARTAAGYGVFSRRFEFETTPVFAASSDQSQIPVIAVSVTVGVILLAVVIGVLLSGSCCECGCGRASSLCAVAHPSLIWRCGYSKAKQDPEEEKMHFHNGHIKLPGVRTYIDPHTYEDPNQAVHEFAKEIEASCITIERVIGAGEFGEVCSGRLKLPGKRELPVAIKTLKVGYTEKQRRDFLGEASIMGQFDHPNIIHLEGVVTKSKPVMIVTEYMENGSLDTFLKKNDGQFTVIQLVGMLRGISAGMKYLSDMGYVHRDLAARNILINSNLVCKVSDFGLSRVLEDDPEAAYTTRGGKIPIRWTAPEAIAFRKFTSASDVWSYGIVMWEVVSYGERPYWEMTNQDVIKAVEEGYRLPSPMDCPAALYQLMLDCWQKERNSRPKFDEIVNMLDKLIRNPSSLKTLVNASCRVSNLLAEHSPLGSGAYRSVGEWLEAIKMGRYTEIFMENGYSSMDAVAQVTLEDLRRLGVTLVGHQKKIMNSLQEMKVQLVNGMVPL
Test [4] has the same target. The note with it: at 10 µM.
For test [5], the target named is Ephrin type-A receptor 7 (Homo sapiens) (UniProt Q15375). Particulars: at 1 µM.
Sequence of Ephrin type-A receptor 7 (Homo sapiens) (Q15375 28-998 limits assumed): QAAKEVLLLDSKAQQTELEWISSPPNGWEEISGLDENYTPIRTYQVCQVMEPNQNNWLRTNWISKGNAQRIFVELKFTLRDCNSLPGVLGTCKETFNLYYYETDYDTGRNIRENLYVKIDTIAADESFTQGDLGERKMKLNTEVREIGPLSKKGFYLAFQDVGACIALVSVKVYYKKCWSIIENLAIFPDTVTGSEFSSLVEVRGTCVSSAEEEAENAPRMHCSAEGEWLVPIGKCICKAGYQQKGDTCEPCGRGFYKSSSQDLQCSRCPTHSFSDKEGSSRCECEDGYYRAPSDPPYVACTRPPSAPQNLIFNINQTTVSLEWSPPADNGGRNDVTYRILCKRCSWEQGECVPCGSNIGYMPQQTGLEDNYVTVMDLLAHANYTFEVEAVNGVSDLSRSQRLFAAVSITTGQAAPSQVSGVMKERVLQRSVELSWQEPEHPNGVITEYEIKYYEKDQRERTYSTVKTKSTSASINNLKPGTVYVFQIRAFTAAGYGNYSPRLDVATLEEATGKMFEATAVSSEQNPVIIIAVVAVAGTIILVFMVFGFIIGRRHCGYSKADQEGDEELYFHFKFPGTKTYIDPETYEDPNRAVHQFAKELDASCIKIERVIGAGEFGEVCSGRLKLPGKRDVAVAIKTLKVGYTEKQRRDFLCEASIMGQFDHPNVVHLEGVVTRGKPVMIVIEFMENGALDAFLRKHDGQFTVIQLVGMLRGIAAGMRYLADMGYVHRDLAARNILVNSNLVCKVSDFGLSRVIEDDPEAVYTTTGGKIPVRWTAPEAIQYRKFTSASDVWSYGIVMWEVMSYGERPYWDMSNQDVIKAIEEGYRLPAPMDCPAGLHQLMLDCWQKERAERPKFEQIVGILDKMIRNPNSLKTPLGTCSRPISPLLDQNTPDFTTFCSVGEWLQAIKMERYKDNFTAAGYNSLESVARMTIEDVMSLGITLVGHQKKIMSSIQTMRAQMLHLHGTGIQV
Test [6] shares this target. Particulars: at 10 µM.
The target of test [7] is T2, Ephrin type-A receptor 8 (Homo sapiens) (UniProt P29322).
T2 sequence (whole entry): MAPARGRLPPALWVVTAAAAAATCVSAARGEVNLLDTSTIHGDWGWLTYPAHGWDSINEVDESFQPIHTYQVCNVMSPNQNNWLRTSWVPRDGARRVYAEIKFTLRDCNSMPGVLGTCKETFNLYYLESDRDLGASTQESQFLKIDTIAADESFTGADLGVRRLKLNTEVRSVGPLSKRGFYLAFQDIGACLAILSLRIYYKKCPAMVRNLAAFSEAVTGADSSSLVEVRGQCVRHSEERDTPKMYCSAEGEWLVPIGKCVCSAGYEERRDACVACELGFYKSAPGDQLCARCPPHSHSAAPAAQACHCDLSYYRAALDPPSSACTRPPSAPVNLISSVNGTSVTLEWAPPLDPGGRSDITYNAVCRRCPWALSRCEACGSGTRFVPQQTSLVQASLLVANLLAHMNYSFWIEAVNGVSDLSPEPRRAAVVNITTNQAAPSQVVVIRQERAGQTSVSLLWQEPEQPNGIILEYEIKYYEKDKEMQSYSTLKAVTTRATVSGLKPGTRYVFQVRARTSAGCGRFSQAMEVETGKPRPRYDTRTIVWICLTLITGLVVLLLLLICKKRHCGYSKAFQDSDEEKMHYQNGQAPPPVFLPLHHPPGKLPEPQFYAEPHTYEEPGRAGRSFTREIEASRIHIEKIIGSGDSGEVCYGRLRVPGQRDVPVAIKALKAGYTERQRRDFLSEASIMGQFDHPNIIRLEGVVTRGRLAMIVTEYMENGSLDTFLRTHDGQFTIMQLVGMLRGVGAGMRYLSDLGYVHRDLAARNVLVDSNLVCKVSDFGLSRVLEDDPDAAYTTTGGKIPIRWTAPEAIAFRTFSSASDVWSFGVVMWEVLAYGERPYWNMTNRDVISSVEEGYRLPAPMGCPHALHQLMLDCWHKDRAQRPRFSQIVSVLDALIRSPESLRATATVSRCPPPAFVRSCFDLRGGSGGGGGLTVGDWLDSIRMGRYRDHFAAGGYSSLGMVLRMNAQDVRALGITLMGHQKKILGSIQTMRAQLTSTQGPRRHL
The note with it: at 1 µM.

Test [8] addresses T2, Ephrin type-A receptor 8 (Homo sapiens). The note with it: at 10 µM.
Test [9] concerns the target T3, Ephrin type-B receptor 1 (Homo sapiens) (UniProt P54762).
T3 sequence (whole entry): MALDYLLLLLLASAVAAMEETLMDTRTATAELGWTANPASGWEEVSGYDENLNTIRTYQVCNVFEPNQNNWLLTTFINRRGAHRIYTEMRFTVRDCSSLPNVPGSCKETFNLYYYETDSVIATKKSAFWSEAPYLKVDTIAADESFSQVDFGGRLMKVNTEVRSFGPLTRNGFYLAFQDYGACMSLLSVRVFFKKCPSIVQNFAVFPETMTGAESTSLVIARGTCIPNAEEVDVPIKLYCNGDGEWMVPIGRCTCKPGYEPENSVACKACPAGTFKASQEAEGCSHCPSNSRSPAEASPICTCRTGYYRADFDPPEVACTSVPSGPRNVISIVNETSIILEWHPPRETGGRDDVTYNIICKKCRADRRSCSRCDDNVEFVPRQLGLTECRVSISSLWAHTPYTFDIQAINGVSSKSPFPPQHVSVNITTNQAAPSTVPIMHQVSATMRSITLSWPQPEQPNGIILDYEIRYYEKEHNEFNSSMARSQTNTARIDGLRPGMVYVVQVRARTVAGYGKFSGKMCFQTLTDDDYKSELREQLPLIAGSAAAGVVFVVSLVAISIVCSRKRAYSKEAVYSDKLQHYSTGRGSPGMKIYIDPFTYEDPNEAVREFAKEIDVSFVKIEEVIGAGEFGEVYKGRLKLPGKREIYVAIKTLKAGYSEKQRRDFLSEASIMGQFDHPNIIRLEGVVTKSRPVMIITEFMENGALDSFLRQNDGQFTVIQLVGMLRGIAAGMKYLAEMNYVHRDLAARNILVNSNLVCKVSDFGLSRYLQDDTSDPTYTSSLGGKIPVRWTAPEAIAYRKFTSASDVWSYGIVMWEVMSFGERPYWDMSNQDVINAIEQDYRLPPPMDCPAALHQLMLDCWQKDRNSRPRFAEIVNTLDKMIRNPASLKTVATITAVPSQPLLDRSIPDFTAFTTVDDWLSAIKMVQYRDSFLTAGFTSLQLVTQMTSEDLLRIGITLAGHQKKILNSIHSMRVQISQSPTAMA
Particulars: at 1 µM.

For test [10], the target named is T3, Ephrin type-B receptor 1 (Homo sapiens). Particulars: at 10 µM.
Test [11] has as its target T4, Ephrin type-B receptor 4 (Homo sapiens) (UniProt P54760).
T4 sequence (whole entry): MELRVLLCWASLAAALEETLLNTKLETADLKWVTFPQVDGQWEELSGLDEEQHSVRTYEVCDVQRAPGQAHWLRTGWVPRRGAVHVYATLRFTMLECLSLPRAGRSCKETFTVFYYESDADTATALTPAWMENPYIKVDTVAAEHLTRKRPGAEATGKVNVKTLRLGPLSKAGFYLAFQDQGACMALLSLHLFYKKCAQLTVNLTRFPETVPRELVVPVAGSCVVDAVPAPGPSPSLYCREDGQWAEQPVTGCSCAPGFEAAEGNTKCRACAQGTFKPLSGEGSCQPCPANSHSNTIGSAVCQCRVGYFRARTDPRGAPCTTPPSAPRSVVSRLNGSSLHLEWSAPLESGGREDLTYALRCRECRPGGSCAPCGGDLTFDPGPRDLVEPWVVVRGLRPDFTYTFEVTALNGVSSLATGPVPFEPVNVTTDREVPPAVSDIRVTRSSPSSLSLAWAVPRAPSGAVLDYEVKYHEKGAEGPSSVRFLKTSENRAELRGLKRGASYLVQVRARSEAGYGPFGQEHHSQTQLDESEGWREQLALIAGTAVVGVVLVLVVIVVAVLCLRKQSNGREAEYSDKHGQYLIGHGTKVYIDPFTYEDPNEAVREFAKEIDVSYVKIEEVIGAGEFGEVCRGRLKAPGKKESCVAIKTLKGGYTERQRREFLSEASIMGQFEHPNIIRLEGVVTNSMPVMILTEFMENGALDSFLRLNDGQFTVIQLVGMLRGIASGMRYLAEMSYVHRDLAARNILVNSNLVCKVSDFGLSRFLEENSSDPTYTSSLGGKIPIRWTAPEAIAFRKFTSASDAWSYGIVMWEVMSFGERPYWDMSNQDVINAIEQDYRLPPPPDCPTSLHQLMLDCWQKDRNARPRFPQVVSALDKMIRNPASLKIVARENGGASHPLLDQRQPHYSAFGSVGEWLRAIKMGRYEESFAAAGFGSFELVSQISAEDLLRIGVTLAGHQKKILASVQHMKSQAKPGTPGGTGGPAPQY
Particulars: at 1 µM.

In test [12] the target is T4, Ephrin type-B receptor 4 (Homo sapiens). The note with it: at 10 µM.
The target of test [13] is Receptor tyrosine-protein kinase erbB-4 (Homo sapiens) (UniProt Q15303). The note with it: at 1 µM.
Sequence of Receptor tyrosine-protein kinase erbB-4 (Homo sapiens) (Q15303 whole entry): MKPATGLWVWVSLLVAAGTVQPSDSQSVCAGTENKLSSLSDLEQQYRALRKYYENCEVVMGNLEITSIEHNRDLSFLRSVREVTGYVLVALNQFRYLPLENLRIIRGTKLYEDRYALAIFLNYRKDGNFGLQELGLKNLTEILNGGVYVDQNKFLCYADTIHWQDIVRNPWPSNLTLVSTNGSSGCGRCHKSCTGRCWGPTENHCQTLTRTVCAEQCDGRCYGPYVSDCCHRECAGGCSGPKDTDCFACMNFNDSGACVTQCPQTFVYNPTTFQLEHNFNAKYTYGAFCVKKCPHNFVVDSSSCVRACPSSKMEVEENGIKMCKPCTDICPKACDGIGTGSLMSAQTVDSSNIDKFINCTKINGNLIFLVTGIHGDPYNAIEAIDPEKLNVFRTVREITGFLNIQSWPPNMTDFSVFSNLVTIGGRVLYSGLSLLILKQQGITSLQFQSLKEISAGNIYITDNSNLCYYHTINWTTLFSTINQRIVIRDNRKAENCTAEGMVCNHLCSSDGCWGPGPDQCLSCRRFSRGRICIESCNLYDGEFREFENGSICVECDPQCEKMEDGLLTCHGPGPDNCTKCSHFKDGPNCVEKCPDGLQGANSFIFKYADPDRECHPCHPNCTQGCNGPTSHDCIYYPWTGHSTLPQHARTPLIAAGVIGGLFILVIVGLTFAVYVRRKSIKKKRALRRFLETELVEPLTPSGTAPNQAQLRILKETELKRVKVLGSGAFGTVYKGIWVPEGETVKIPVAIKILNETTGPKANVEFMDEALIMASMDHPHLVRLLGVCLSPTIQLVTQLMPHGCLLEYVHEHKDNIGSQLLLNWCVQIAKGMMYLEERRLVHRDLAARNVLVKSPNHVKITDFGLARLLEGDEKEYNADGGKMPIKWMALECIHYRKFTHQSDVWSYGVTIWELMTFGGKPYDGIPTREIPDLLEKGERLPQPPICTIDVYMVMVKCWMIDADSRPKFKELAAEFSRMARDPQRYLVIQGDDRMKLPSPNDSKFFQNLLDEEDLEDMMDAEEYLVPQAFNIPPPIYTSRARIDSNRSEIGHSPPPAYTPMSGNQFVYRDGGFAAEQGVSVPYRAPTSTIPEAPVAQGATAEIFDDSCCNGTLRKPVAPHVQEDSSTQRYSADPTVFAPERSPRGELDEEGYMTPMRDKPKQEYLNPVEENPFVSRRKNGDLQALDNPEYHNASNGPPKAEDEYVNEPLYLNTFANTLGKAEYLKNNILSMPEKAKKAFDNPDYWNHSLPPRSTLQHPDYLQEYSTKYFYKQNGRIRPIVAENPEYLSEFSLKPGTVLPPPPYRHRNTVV
For test [14] the target is unchanged. The note with it: at 10 µM.
Test [15] has as its target Focal adhesion kinase 1 (Homo sapiens) (UniProt Q05397). Particulars: at 1 µM.

Sequence of Focal adhesion kinase 1 (Homo sapiens) (Q05397 2-1052 limits assumed): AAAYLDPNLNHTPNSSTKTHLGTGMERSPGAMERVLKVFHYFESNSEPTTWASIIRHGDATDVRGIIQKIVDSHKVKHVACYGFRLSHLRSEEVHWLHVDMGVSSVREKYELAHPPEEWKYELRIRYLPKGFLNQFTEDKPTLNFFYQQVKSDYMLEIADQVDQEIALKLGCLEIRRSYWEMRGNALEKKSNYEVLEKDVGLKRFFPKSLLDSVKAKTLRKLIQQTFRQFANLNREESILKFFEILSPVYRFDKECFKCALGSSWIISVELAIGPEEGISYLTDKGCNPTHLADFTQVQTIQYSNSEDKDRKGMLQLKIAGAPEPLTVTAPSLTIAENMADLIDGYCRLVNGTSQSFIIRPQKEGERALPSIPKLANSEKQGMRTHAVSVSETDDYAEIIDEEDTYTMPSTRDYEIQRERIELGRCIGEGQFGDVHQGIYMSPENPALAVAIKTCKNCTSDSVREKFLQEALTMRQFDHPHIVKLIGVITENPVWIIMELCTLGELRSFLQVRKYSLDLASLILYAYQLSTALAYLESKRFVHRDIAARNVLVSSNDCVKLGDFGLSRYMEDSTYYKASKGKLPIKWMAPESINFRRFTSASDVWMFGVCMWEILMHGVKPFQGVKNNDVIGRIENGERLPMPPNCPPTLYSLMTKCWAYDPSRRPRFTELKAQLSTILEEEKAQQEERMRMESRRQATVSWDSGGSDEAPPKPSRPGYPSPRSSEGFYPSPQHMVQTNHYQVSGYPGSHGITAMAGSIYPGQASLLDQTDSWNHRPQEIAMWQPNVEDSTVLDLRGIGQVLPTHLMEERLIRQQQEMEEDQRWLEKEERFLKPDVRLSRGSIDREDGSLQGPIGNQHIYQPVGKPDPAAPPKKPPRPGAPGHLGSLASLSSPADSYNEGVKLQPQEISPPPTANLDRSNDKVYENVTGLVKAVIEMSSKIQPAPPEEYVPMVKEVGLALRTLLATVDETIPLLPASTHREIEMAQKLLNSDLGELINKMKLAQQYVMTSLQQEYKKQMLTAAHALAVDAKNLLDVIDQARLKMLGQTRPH

`O=c1cc(N2CCOCC2)oc2c1ccc1ccccc12`: the residual activity was 94% in [1]; 103% in test [2]; 124% in test [3]; 93% in [4]; 103% in test [5]; 84% in [6]. The residual activity in test [7] stood at 100%; in test [8], 97%; in test [9], 95%; in [10] it was 89%; in [11] it was 101%; in test [12], 108%. Moreover, the results for the residual activity in test [13], in test [14] and in [15] were 106%, 92% and 132%, respectively.
